Settings in all cases: concentration: 1 μM, replicates: in singlicate; n = 1
Test [1] has as its system PRP4.
The test system of test [2] is T1, PYK2.
T1 construct: gene PTK2B

The subject of test [3] is QSK.
Test [4] concerns RAF1.
The subject of test [5] is RET.
The test system of test [6] is RIOK1.
In test [7] the test system is RIOK2.
Test [8] relates to RIOK3.
Test [9] concerns RIPK1.
Test [10] relates to RIPK2.
Test [11] deals with RIPK4.
Test [12] relates to RIPK5.
Test [13] deals with ROCK1.
Test [14] deals with ROCK2.
The subject of test [15] is ROS1.
The subject of test [16] is RPS6KA4(Kin.Dom.1-N-terminal).
In test [17] the test system is RPS6KA4(Kin.Dom.2-C-terminal).
Test [18] has as its system RPS6KA5(Kin.Dom.1-N-terminal).
The test system of test [19] is RPS6KA5(Kin.Dom.2-C-terminal).
Test [20] has as its system T2, RSK1(Kin.Dom.1-N-terminal).
T2 construct: gene RPS6KA1
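Also: KINOMEscan kinase panel screen.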

Take `COc1ccc(Nc2nccc(N3CCC(NC(=O)c4cc5ccccc5s4)C3)n2)cc1` (stereo not shown) [GSK1379738]: the “%Inh” value in test [1] is on record as 57%; in test [2], 0%; in [3] it was 0%; in [4] it was 11%; in test [5] it was 14%; in [6], 24%. Also, the “%Inh” value in test [7] is 0%; in test [8] it was 36%; in test [9], 28%; in test [10] it was 0%; in test [11], 20%; in [12] it was 7%. Besides, the “%Inh” value is listed as 8% in [13]; 21% in test [14]; 0% in [15]; 15% in test [16]; 0% in test [17]; 0% in [18]. In addition, the entries for the “%Inh” value in test [19] and in test [20] were 0% and 22%, respectively.

As for `O=C(Nc1n[nH]c2cc(-c3ccsc3)ccc12)C1CC1` [SB-732932], the “%Inh” value was 15% in [1]; 11% in test [2]; 26% in test [3]; 0% in test [4]; 0% in test [5]; 83% in [6]. Moreover, the “%Inh” value in [7] stood at 16%; in test [8] it was 0%; in test [9], 56%; in test [10], 0%; in test [11] it was 35%; in test [12], 8%. For the same compound, the “%Inh” value in test [13] amounted to 7%; in test [14], 0%; in [15] it was 0%; in test [16], 12%; in [17], 17%; in [18], 0%. For the same compound, the “%Inh” value was 13% in test [19] and 26% in [20].

Consider `CNC(=O)c1ccc(C)c(-n2c(C)cc(OCc3ccc(F)cc3F)c(Br)c2=O)c1`, for which the “%Inh” value in [1], in test [2], in [3], in test [4], in test [5] and in test [6] was 0% in each case. Besides, the “%Inh” value in test [7], in test [8], in test [9], in test [10], in test [11] and in test [12] was 0% throughout. Further, the “%Inh” value turned out to be 0% in test [13]; 0% in test [14]; 15% in test [15]; 67% in test [16]; 0% in [17]; 0% in test [18]. Moreover, the “%Inh” value in [19] and in test [20] was 0% in each case.

As to `O=C1NC(=O)C(c2ccc(Cl)cc2)=C1Nc1ccc(O)cc1` [SB-340867], the “%Inh” value in test [1] amounted to 8%; in [2] it was 18%; in test [3], 0%; in test [4], 46%; in [5], 0%; in test [6] it was 0%. The “%Inh” value in [7], in test [8], in test [9], in [10], in [11] and in [12] was 0% throughout. Besides, the “%Inh” value in test [13], in [14], in test [15], in [16], in [17] and in [18] was 0% each time. Moreover, the “%Inh” value in test [19] is given as 0%; in test [20], 9%.

Consider `COc1ccc(-c2coc3ccc(-c4nnc(C)o4)cc23)cc1`, for which the “%Inh” value is 17% in [1]; 0% in test [2]; 0% in test [3]; 11% in test [4]; 0% in [5]; 0% in [6]. In addition, the “%Inh” value amounted to 15% in [7]; 0% in [8]; 0% in test [9]; 3% in [10]; 0% in test [11]; 0% in test [12]. Further, the “%Inh” value in [13] stood at 0%; in test [14] it was 0%; in test [15] it was 0%; in test [16] it was 13%; in test [17] it was 0%; in test [18], 4%. Further, the “%Inh” value in test [19] came out at 4%; in test [20] it was 0%.

As to `Cc1ccc(NC(=O)Nc2ccccc2F)cc1-c1ccc(C(=O)Nc2ccncc2)cc1` [GSK1398477], the “%Inh” value is 2% in test [1]; 0% in test [2]; 20% in test [3]; 70% in test [4]; 21% in test [5]; 44% in [6]. The “%Inh” value in [7] turned out to be 11%; in test [8] it was 6%; in test [9], 15%; in test [10] it was 6%; in test [11], 30%; in test [12], 6%. For the same compound, the “%Inh” value amounted to 26% in test [13]; 0% in test [14]; 3% in [15]; 20% in test [16]; 0% in [17]; 34% in [18]. Besides, the “%Inh” value in test [19] turned out to be 0%; in [20] it was 23%.

Consider `O=C1NC(=O)C(c2ccc(Cl)cc2)=C1Nc1cccc(Cl)c1` [SB-317651], for which the “%Inh” value in test [1] is recorded as 0%; in [2], 0%; in test [3] it was 1%; in test [4], 22%; in [5] it was 8%; in test [6] it was 40%. In addition, the “%Inh” value in [7] stood at 0%; in test [8] it was 22%; in test [9] it was 0%; in test [10], 0%; in test [11], 46%; in test [12] it was 0%. Besides, the “%Inh” value in [13] amounted to 7%; in test [14], 0%; in test [15] it was 0%; in test [16], 86%; in [17], 0%; in [18], 1%. The results for the “%Inh” value in test [19] and in test [20] were 0% and 12%, respectively.

Regarding `O=C(Nc1n[nH]c2nc(-c3ccco3)c(Br)cc12)C1CCN(Cc2ccccc2)C1.O=C(O)[C@H](O)[C@@H](O)C(=O)O` (stereo not shown) [SB-742034], the “%Inh” value in test [1] was 0%; in test [2] it was 6%; in [3], 26%; in [4], 15%; in test [5], 2%; in test [6], 0%. Besides, the “%Inh” value came out at 7% in [7]; 0% in test [8]; 0% in test [9]; 0% in [10]; 17% in test [11]; 29% in [12]. Besides, the “%Inh” value in test [13] is given as 0%; in test [14], 0%; in [15], 5%; in test [16] it was 11%; in test [17] it was 12%; in [18], 0%. Further, the entries for the “%Inh” value in test [19] and in test [20] were 16% and 17%, respectively.

With `COc1ccc(Nc2nccc(N3CCC(NC(=O)C(C)c4ccc(Cl)cc4)C3)n2)cc1` (stereo not shown) [GSK1379735], the “%Inh” value is 14% in [1]; 0% in test [2]; 0% in test [3]; 34% in test [4]; 2% in test [5]; 27% in test [6]. Moreover, the “%Inh” value was 6% in test [7]; 17% in [8]; 5% in [9]; 10% in [10]; 4% in test [11]; 12% in test [12]. Further, the “%Inh” value was found to be 11% in test [13]; 4% in [14]; 17% in test [15]; 5% in test [16]; 0% in [17]; 21% in [18]. Moreover, the “%Inh” value in test [19] is on record as 0%; in test [20], 31%.

For the compound `Cc1cccc2c(-c3ccncn3)c(-c3ccc(F)cc3)nn12` [GW515532], the “%Inh” value was 10% in test [1]; 0% in [2]; 0% in test [3]; 0% in test [4]; 0% in test [5]; 34% in test [6]. In addition, the “%Inh” value is reported as 0% in [7]; 5% in test [8]; 1% in test [9]; 11% in test [10]; 8% in test [11]; 0% in [12]. The “%Inh” value in [13] was 3%; in [14], 13%; in [15] it was 0%; in test [16] it was 0%; in [17] it was 0%; in [18] it was 21%. Besides, the “%Inh” value in test [19] and in test [20] was 0% in each case.

Take `Cn1cncc1-c1cc2c(Nc3ccc(OCc4ccccc4)cc3)ncnc2cn1` [GW281179]: the “%Inh” value in test [1] is reported as 23%; in test [2], 9%; in [3], 0%; in test [4] it was 34%; in [5], 5%; in test [6], 27%. Also, the “%Inh” value is listed as 11% in test [7]; 6% in test [8]; 0% in test [9]; 92.1% in [10]; 8% in test [11]; 0% in test [12]. For the same compound, the “%Inh” value in test [13] is given as 82%; in test [14] it was 74%; in [15] it was 13%; in test [16] it was 9%; in test [17] it was 0%; in test [18], 11%. Moreover, the “%Inh” value in [19] turned out to be 0%; in [20], 30%.

For the origin of these results see publication PMC5540273 (PLoS ONE, 2017).
